From PubChem BioAssay
Sampled rows, rich in hits. Any-hit rate of the full collection: about 3.4%.
hcDAF12 agonist = H. contortus DAF-12 nuclear receptor activators, primary screen, cell-based, luminescence, HEK293, lit1-tk-luc reporter; HEK293 hcDAF-12 lit1-tk-luc reporter; 0% DMSO, 100% Δ7-dafachronic acid; activation, % at 6.8 µM; 1.4% of 370,000 active; AID 652067, 2013;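 active = activation above the mean of all tested compounds plus 3 SD, cut at about 5.5% in these data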;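 also: 100% = response to 3 µM Δ7-dafachronic acid high control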
hgDAF12 agonist = H. glycines DAF-12 receptor agonists, primary screen, cell-based, luminescence, HEK293, GAL4 fusion, UAS-luciferase | Nuclear hormone receptor DAF-12 (Heterodera glycines), GAL4 fusion | HEK293 GAL4-hgDAF12 UAS-luciferase reporter, agonist luminescence; normalized to butyrate control | activation, % at 6.8 µM | 1.8% of 370,000 active;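 active = activation above a cutoff set at the mean of all screened compounds plus 3 SD, cut at about 10% in these data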;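 also: 0% = DMSO wells and 100% = sodium butyrate wells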
NF-kB expr up = activators of NF-kB expression in neurons, primary screen, cell-based, HTS; human neuronal cells, NF-kB reporter expression; stronger effect = higher value; fold change at 12.5 µM; 1.6% of 190,000 active; in the data active = fold change above about 3.3
ssDAF12 agonist = S. stercoralis DAF-12 nuclear receptor activators, primary screen, cell-based, luminescence, HEK293, GRIP1 co-expression, lit1-tk-luc. HEK293 ssDAF-12/GRIP1 lit1-tk-luc reporter; % of 3 µM dafachronic acid response. Nuclear hormone receptor DAF-12 (Strongyloides stercoralis). activation, % at 6.8 µM. 1% of 370,000 active;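 active = activation above the mean over all tested compounds plus 3 SD, cut at about 0.9% in these data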;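 also: 0% = DMSO-only wells and 100% = 3 µM delta7-dafachronic acid wells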
APP 5'UTR act = activators of APP 5'UTR luciferase reporter, primary screen, SH-SY5Y cells | 1% of 190,000 active | AID 1276, 2008 | activation, % at 2 µM | SH-SY5Y APP 5'UTR luciferase reporter, luminescence; zero percent = DMSO vehicle wells;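 active = activation above a set limit, based on mean plus 3 SD of controls, cut at about 140% in these data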
LXRb hcDAF ctr = LXR agonists, Gal4 luciferase reporter, confirmation, counter-screen for hcDAF-12 agonist project, cell-based, luminescence, HEK293, H. contortus campaign; shares compounds with hcDAF12 agonist; HEK293 Gal4-LXR tk-luc reporter, 24 h; normalized: DMSO 0%, positive control 100%; 3,400 tested, under 10 active; activation, % at 6.8 µM;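 active = mean percent activation of the reporter above a cutoff set as the average over tested compounds plus their standard deviation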
Target sequence (P55055 whole entry, looked up, the tested form may be a part): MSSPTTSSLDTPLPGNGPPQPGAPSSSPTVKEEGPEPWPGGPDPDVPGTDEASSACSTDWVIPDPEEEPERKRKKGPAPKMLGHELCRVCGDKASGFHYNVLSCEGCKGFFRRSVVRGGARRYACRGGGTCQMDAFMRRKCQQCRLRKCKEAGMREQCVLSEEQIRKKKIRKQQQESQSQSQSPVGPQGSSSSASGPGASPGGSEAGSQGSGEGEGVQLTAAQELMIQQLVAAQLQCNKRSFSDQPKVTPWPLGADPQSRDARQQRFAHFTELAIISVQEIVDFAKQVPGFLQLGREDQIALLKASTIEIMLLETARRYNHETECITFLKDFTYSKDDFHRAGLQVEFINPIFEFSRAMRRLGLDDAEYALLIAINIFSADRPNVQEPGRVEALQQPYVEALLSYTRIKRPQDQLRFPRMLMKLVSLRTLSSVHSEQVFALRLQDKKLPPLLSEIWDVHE
hcDAF12 ag = H. contortus DAF-12 receptor agonists, confirmation, cell-based, luminescence, HEK293, lit1-tk-luc, triplicate | activation, % at 6.8 µM | 61% of 3,400 active | HEK293 hcDAF-12 lit1-tk-luc reporter; % of Δ7-dafachronic acid response | shares compounds with hcDAF12 agonist;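 active = mean activation across triplicate tests above the threshold derived from the earlier primary screen, cut at about 5.5% in these data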;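 also: 0% = DMSO only wells and 100% = 3 µM Δ7-dafachronic acid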
Active calls of the source: *; nt = no result shown.

SMILES | hcDAF12 agonist | hgDAF12 agonist | NF-kB expr up | ssDAF12 agonist | APP 5'UTR act | LXRb hcDAF ctr | hcDAF12 ag
Cc1ccc(-c2nc(-c3ccccc3)no2)cc1 | 6.8* | 13* | 10* | 0 | 132 | 1 | 8.5*
COc1ccc(CCNC(=O)C2CC(c3ccccc3[N+](=O)[O-])=NO2)cc1 (centres undefined) | 7.6* | 8 | 2.2 | 1.3* | 40 | 1 | 6.6*
O=C(Cn1cnc2ccccc2c1=O)Nc1nc2ccccc2s1 | 2 | 4 | 0.92 | 0 | -5 | nt | nt
C(=N\Nc1nc(-c2cccnc2)nc2ccccc12)/c1ccccc1 | 3 | 1 | nt | -2 | nt | nt | nt
Nc1ccc(N=Nc2ccccc2)c2cccnc12 | 7.4* | 6 | nt | 1 | nt | 0 | 9.5*
Cc1cccc(C2c3[nH]c4ccccc4c3CCN2C(=O)CN2CCOC2=O)n1 (centres undefined) | 7.0* | -2 | 0.98 | 0 | 1 | 0 | 6.1*
O=C1c2ccccc2C(=O)C1c1nccc2ccccc12 | 27* | 18* | 3.6* | 4.0* | 100 | 2 | 24*
O=C(CSc1nnc(-c2ccccc2)n1-c1ccc(Cl)cc1)c1ccccc1Br | -2 | -1 | nt | -1 | nt | nt | nt
Cc1cc(/C=C(\C#N)C(=O)NCc2ccco2)c(C)[nH]1 | 0 | 3 | 1.4 | -1 | 13 | nt | nt
CC(=O)n1cc(/C=C2/N=C(c3ccccc3)OC2=O)c2ccccc21 | 6.7* | 2 | 1 | 0 | 12 | 0 | 4
Cc1cc(C)c2oc(-c3cccc(N)c3)nc2c1 | 3 | 10 | nt | 0 | nt | nt | nt
CC1=C(C#N)C(c2ccccc2O)C(C#N)=C(C)N1 | 9.6* | 8 | 1.1 | 1 | 32 | 0 | 5.7*
c1ccc2[nH]c(-c3ccc4c(c3)OCO4)nc2c1 | 9.9* | 12* | nt | 0 | nt | 1 | 5
COC(=O)C1CN(C2CCCC2)CCS(=O)(=O)N1Cc1ccc(C(F)(F)F)cc1 (centres undefined) | -1 | -2 | nt | -2 | nt | nt | nt
Cc1cccc(NC(=O)c2cccc(OC(=S)N3CCOCC3)c2)c1 | -2 | -3 | nt | 0 | nt | nt | nt
Cn1c2ccc(F)cc2c2nnc(SCCN3CCCCC3)nc21 | 8.2* | 5 | nt | 1.1* | nt | 0 | 6.9*
CCOC(=O)CC[C@@]1(C(=O)OCC)C[C@@H](CC(=O)NCc2ccc(C)o2)C(=O)N2CCCC=C21 | -1 | -1 | nt | -1 | nt | nt | nt
CCc1ccc(NC(=O)NCC2CCN(Cc3cccc(Cl)c3)CC2)cc1 | 1 | 3 | nt | -2 | nt | nt | nt
COc1ccccc1CC(=O)NCCN1C(=O)C2C3C=CC(C3)C2C1=O (centres undefined) | -3 | 2 | nt | -1 | nt | nt | nt
COc1cccc(NC(=S)Nc2cccc3ccccc23)c1 | 5 | 9 | nt | 0 | nt | nt | nt
COc1ccccc1C(=O)NCCCNc1ccc([N+](=O)[O-])cc1 | -1 | -1 | 1.3 | -1 | -19 | nt | nt
O=C1c2cccc3c(N4CCOCC4)c([N+](=O)[O-])cc(c23)C(=O)N1c1cccc2ccccc12 | 6.8* | 0 | 0.69 | -1 | -14 | 0 | -1
COc1ccc(CCNC(=O)c2ccc(SC)cc2OC)cc1 | -1 | 5 | 1.2 | -1 | 0 | nt | nt
CC(NCc1ccco1)C(=O)N1CCN(Cc2ccccc2F)CC1 (centres undefined) | 1 | 1 | nt | 0 | nt | nt | nt
Cc1ccnc(Nc2nc(-c3ccc(Cl)cc3)cs2)c1 | 2 | 7 | nt | -1 | nt | nt | nt
SMILES | hcDAF12 agonist | hgDAF12 agonist | NF-kB expr up | ssDAF12 agonist | APP 5'UTR act | LXRb hcDAF ctr | hcDAF12 ag
Cc1cccc(N=C2NN=C(c3c(C)[nH]c4ccccc34)CS2)c1 | 7.9* | 2 | 1.2 | -1 | 22 | 0 | 3
NC(=O)C1CCN(c2ncc(Br)cn2)CC1 | 2 | 1 | nt | -1 | nt | nt | nt
COc1ccc(S[C@]2(C(=O)N3CCN(c4ncccn4)CC3)CC(=O)N(c3ccc(OC)cc3)[C@@H]2c2ccc(OC)cc2)cc1 | 1 | -6 | nt | -1 | nt | nt | nt
O=C(N/N=C/C=C\c1ccco1)c1cccs1 | 1 | 7 | 2.1 | 1.3* | 24 | nt | nt
Cc1nc(NC(=S)Nc2ccccc2)sc1C | 10* | 10 | 4.8* | 0 | 140* | 0 | 3
COC(=O)c1ccc2nc(-c3ccc4c(c3)OCO4)cn2c1 | 7.1* | 17* | 5* | 1.7* | 90 | 1 | 6.4*
c1ccc(-n2c(SCc3cccc4ccccc34)nnc2-c2ccncc2)cc1 | -4 | -1 | nt | -2 | nt | nt | nt
Cc1nc2ccc(N=NC3=C(O)CC(C)(C)CC3=O)cc2s1 | 8.0* | 12* | 1.2 | 1.6* | 37 | 2 | 7.5*
Cc1cccn2c(=O)c(/C=C(\C#N)S(=O)(=O)c3ccccc3)c(N3CCN(c4ccccc4)CC3)nc12 | 6.7* | 0 | nt | -1 | nt | 0 | 1
CCOC(=O)C1=C(CSc2nc(-c3ccccc3)ccc2C#N)OC(N)=C(C#N)C1c1cccnc1 (centres undefined) | 7.2* | 12* | 3.8* | 1.3* | 43 | 1 | 9.4*
COC(=O)[C@@]12CCCCC3=C1N(CCC3)C(=O)[C@H]2CC(=O)N1CCC(c2ccccc2)CC1 | -1 | 0 | nt | -2 | nt | nt | nt
Cc1c(C(=O)Nc2nc3ccccc3[nH]2)oc2ccccc12 | 24* | 21* | 8.1* | 3.8* | 182* | 2 | 13*
O=C(NC1CCOc2ccccc21)C1CCCC1 (centres undefined) | 6.7* | -3 | nt | 0 | nt | 0 | 3
N#C/C(=C\c1ccc[nH]1)C(=O)Nc1ccccc1F | 12* | 12* | nt | 4.3* | nt | 1 | 8.6*
O=C(NCCc1c[nH]c2ccccc12)c1ccc(Sc2ccccc2Cl)c([N+](=O)[O-])c1 | 3 | 2 | nt | -1 | nt | nt | nt
CC(C)C(=O)N1CCCCCCN1C(=O)C(C)C | 7.8* | -1 | nt | 0 | nt | 0 | -1
c1ccc(-c2cnnc(-c3ccccn3)n2)cc1 | 7.1* | 5 | nt | -1 | nt | 0 | 2
CN(Cc1ccccc1)S(=O)(=O)c1cccc(C(=O)OCc2ccccc2Cl)c1 | 2 | -1 | nt | -1 | nt | nt | nt
COc1ccc(-c2cc(-c3ccccc3)no2)cc1 | 11* | 11* | nt | 0.9* | nt | 2 | 11*
Cc1cc(/C=C2\SC(=S)NC2=O)c(C)n1-c1ccccc1 | 13* | 8 | nt | 1.6* | nt | 1 | 13*
COc1cccc(C=NNc2nc3ccccc3s2)c1OC | 7.6* | 13* | nt | 0 | nt | 1 | 3
